Reference: PubChem BioAssay AID624115 (Johns Hopkins Ion Channel Center, 2012)
In all, about 4,000 compounds went through this assay and about 350 (8.8%) were called active.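 How the source made its calls: active means calcium fluorescence ratio at least three times the spread of buffer wells, meaning a non-specific response in parental cells; inactive means the rest.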 Not all results are given here.

Assay: nonspecific Ca2+ signal without MrgX1 expression – cell-based, Fluo-4 calcium flux, duplicate, agonist mode, counter-screen for MrgX1 agonist project, primary screen (AID 624115)
Settings: parental HEK293, Fluo-4 calcium fluorescence (FDSS), at 10 µM; stronger effect = higher value

SMILES | fluorescence ratio F(max-min)/F0
O=C(Cn1c(-c2cncs2)nc2ccccc21)NC1CCCC1 | inactive
C=CCSc1nc(Cc2ccc(Cl)cc2)nc2ccccc12 | inactive
Cc1ccc(C(=O)COC(=O)CCN2C(=O)C3C4CC(C(Br)C4Br)C3C2=O)cc1 (centres undefined) | inactive
Cc1c(C(=O)N2CCCc3ccccc32)sc2nc(-c3ccccc3)cn12 | inactive
Cc1ccc(OC(=O)c2cc3ccccc3o2)cc1 | inactive
O=C1CCCN1CCCNC(=S)Nc1ccc(F)c(Cl)c1 | inactive
O=C(O)CSC(NC(=O)c1cccnc1)(C(F)(F)F)C(F)(F)F | inactive
CCOC(=O)c1cn(Cc2cccc(C)c2)nn1 | inactive
CN(CC(=O)Nc1ccccc1Cl)C(=O)COc1cccc2c1OC(C)(C)C2 | inactive
COC(=O)c1ccc(C2C3=C(Nc4nnnn42)c2ccccc2OC3)cc1 (centres undefined) | inactive
O=C(Nc1ccc(Cl)cc1)Nc1ccc(Oc2cccnc2)nc1 | inactive
Cc1nccn1CCC1CCCCN1C(=O)CCc1nnc(-c2ccsc2)o1 (centres undefined) | inactive
O=C(Nc1ccccc1Cl)N1CCN(c2ccc3nncn3n2)CC1 | inactive
O=C(Nc1cccc(Cl)c1)c1cncn1-c1ccc(F)cc1 | inactive
O=C(Nc1ccccc1N1CCOCC1)c1csc2c1CCCC2 | inactive
C=CCNC(=O)c1cc(-c2ccccc2O)on1 | inactive
OCCn1c(-c2ccccc2)csc1=Nc1ccccc1 | inactive
O=C(NC1CCCCC1)C1c2ccccc2C(=O)N1Cc1ccco1 (centres undefined) | inactive
COCc1nnc(NC(=O)c2ccc3c(c2)OCO3)s1 | inactive
O=C1Cc2ccccc2Sc2ccc(Cl)cc21 | inactive
CCN(CC)c1ccc(C2C3CCCCC3(O)CCN2CC(=O)Nc2ccccc2)cc1 (centres undefined) | inactive
COc1ccccc1N(CC(=O)N1CCCCC1)S(=O)(=O)c1ccccc1 | 78.4 (active)
COc1cc2c(cc1O)C(SC)=NC(C)(C)C2 | inactive
Cc1nc2ccccc2cc1OCc1ccc(F)cc1 | 45.3 (active)
O=c1c2cc(Br)ccc2nc(-c2cccc(Cl)c2)n1O | 90.3 (active)
COc1ccc(C(=O)NC(=S)NC2CCCCC2)cc1 | inactive

SMILES | fluorescence ratio F(max-min)/F0
O=C(Nc1nc2c(F)cc(F)cc2s1)C1COc2ccccc2O1 (centres undefined) | inactive
COc1ccc2c(c1)OC(O)(C(F)(F)C(F)F)CC2=O (centres undefined) | 87.4 (active)
Cc1nonc1C1CCCN1Cc1nc(-c2ccc(F)cc2F)oc1C (centres undefined) | inactive
CCOCc1nnc(NC(=O)CCC2CCCCC2)s1 | inactive
COc1ccc(Nc2nnc(C)c3ccccc23)cc1 | inactive
O=C(CSc1c2c(nc3ccc(Cl)cc13)CCCC2)NCc1ccco1 | inactive
O=C(c1cccs1)C1C(c2ccc(Br)cc2)NC(=S)NC1(O)C(F)(F)F (centres undefined) | inactive
Cc1nn(C(=O)c2ccoc2C)c(N)c1-c1ccccc1 | inactive
COCCNC(=O)Nc1ccc2nc(-c3ccco3)c(-c3ccco3)nc2c1 | 49.8 (active)
CCCCC(=O)NNC(=S)NC(=O)C(c1ccccc1)c1ccccc1 | inactive
FC(F)(F)c1cc(-c2cccs2)nc(NCc2ccco2)n1 | inactive
CCc1nnc(NC(=O)CSc2nc3c(c(=O)n2-c2ccccc2OC)SCC3)s1 | inactive
CCOc1ccc(NC(=O)CCNC(=O)c2ccc(Br)cc2)cc1 | inactive
CN(c1cccc(NC(=O)Nc2ccc(Cl)cc2)c1)S(C)(=O)=O | inactive
CCCCOC(=O)CNc1nnc(SCC(=O)OCC)[nH]c1=O | inactive
COc1ccc(OC)c(C(=O)c2ccc(Cl)cc2)c1 | inactive
O=S(=O)(c1ccc2ccccc2c1)N1CCN(S(=O)(=O)N2CCOCC2)CC1 | inactive
CC(=O)OC(C)C[N+](C)(C)C (centres undefined) | 98.8 (active)
O=C(c1ccc(OC2CCN(C(=O)c3cccnc3)CC2)cc1)N1CCCCCC1 | inactive
N=C(N)SCc1cccc2ccccc12 | inactive
Cc1ccnc(NC(=O)C(C)N2C(=O)c3ccccc3C2=O)c1 (centres undefined) | inactive
Cc1ccc(CS(=O)(=O)c2ncc(Cl)c(C(=O)Nc3nnc(C)s3)n2)cc1 | inactive
O=C(COc1ccc(Cl)cc1)NC(=S)Nc1ccccc1N1CCOCC1 | inactive
CN1C(CC(=O)Nc2ccc(Br)cc2)c2ccccc2CC1(C)C (centres undefined) | inactive
O=C1CCCc2c1nc(-c1cccc(Cl)c1)n2O | inactive
Cc1cccc(NC(=O)COc2ccccc2C)n1 | inactive

SMILES | fluorescence ratio F(max-min)/F0
N#CC1=C(N)Oc2c(sc3ccccc23)C1c1ccco1 (centres undefined) | inactive
Cc1cc2ncn(CCCCOc3ccccc3)c2cc1C | inactive
COc1ccc(OC)c(Nc2nc3ccccc3n3cnnc23)c1 | inactive
Cc1nc(C)c(-c2csc(NCCc3ccccc3)n2)s1 | 51.5 (active)
CCc1ccc2nc3sc(C(=O)Nc4nnc(CC)s4)c(N)c3cc2c1 | 47 (active)
CC(C)NC(=S)Nc1cccc2cnccc12 | inactive
COc1ccc(S(=O)(=O)N2CCN(C(=O)NC3CCCCC3)CC2)cc1 | inactive
FC(F)Oc1ccc(NC(=S)NCc2ccco2)cc1Cl | inactive
CCOC(=O)Cc1csc(SCc2cc(=O)oc3cc(O)ccc23)n1 | inactive
CCC(C)Sc1nc(C)nc2c1c(=O)n(C)c(=O)n2C (centres undefined) | inactive
c1ccc(-c2[nH]ncc2-c2nc3ccccc3[nH]2)cc1 | inactive
Cc1cc(Nc2cc(N3CCN(C)CC3)nc(Sc3ccc(NC(=O)C4CC4)cc3)n2)n[nH]1 | inactive
COc1cccc(CCNC(=O)COc2cccc3c2OC(C)(C)C3)c1 | inactive
COc1ccc(-c2cc(C(F)(F)F)nc(S(C)(=O)=O)n2)cc1OC | inactive
COc1ccc(NC(=O)c2cc(-c3ccc(C)o3)nc3ccccc23)cc1 | inactive
COC(=O)c1sccc1NS(=O)(=O)c1ccc(F)cc1F | inactive
CC1(C)CC2CC(C)(CN2c2ncnc3ccc(Br)cc23)C1 (centres undefined) | inactive
NC(=O)c1c(Nc2nc3c(F)cccc3s2)sc2c1CCCC2 | inactive
OCc1ccc(OCCCOc2cccc3cccnc23)cc1 | inactive
CCOC(=O)CNC(=O)CSc1nc2cccnc2n1CC | inactive
Cc1cccn2c(=O)c(/C=C3\SC(=S)N(CC(C)C)C3=O)c(NCCCOC(C)C)nc12 | inactive
COc1cccc(-c2cnc(OC(C)(C)C)nc2OC(C)(C)C)c1 | inactive
O=C(COC(=O)C1CCN(S(=O)(=O)c2ccc3c(c2)OCCO3)CC1)Nc1ccccc1OC(F)F | inactive
CCc1cc(=O)oc2cc(C)cc(OCC(=O)N3CCC[C@@H]3C(=O)O)c12 | inactive
O=C(Cc1ccccn1)c1ccc(O)cc1O | inactive
COc1ccc(Nc2nc(-c3cccnc3)nc3ccccc23)cn1 | inactive

SMILES | fluorescence ratio F(max-min)/F0
CCOC(=O)Nc1ccc2c(c1)N(C(=O)CCN1CCN(CCO)CC1)c1ccccc1CC2 | inactive
CC(Oc1ccc(F)cc1)C(=O)Nc1ccccc1C(=O)NC1CC1 (centres undefined) | inactive
O=C(CN1CCN(c2ccc(Cl)cc2)CC1)N1CCCC1 | inactive
O=C(Oc1ccc(C(=S)N2CCOCC2)cc1)c1ccc(F)cc1 | inactive
Clc1ccc(C=NC23CN4CN(CN(C4)C2)C3)cc1 | inactive
Cc1cc(C)n(CCNC(=O)CC2C(=O)NCCN2Cc2ccc(C)o2)n1 (centres undefined) | inactive
COc1cccc(CNC(=O)C2CCN(S(=O)(=O)c3cccc4cccnc34)CC2)c1 | inactive
Cc1ccc(NC2(C#N)C(=O)Nc3ccccc32)cc1 (centres undefined) | inactive
CCN(CC)c1ccc2oc(=O)c(C)nc2c1 | inactive
CCOc1ccccc1C1CC(c2ccc(Cl)cc2)Nc2nc(N)nn21 (centres undefined) | inactive
O=c1cc(CSc2ccccn2)nc(N2CCN(c3ccccc3)CC2)[nH]1 | inactive
COc1cc(CCC(=O)Nc2ccncc2Cl)cc(OC)c1OC | inactive
CC(=O)N(C)c1ccc(NC(=O)C(F)(F)F)cc1 | inactive
O=C(CSc1nncn1-c1cccnc1)N1CCOCC1 | inactive
CCOc1ccc(C2=CC(c3ccccc3)n3ncnc3N2)cc1 (centres undefined) | inactive
CCOc1cc(-c2conc2N)cc(OCC)c1OCC | inactive
Cc1cccc(NC(=O)C(C)N2C(=O)C3C4CC(C(Br)C4Br)C3C2=O)c1 (centres undefined) | 94.8 (active)
CN1/C(=C\C=C2\N=C(c3ccc(F)cc3)OC2=O)C(C)(C)c2ccccc21 | inactive
Cc1cc2oc3ccc(NCCC4CCCN4C)cc3c(=O)c2cc1C (centres undefined) | 95.1 (active)
O=C1C(Cc2ccc(O)cc2)NC(=S)N1Cc1ccccc1 (centres undefined) | inactive
CCOC(=O)N1CCN(C(=O)COCc2cc(-c3ccc4c(c3)OCO4)on2)CC1 | inactive
CC(C)CNc1ncnc2c1cnn2Cc1ccc(Cl)cc1 | inactive
COc1ccc([N+](=O)[O-])cc1NC(=O)COC(=O)/C=C/c1ccco1 | inactive
CCCc1nc2c(c(=O)c3ccccc3n2C)c(=O)n1C1CCCCCC1 | inactive
O=C(Cc1nc2ccccc2[nH]c1=O)c1ccc(Cl)cc1 | inactive
Cc1ccc(-n2[nH]c(C)c(/C=N/N3C(=O)c4cccc5cccc(c45)C3=O)c2=O)cc1 | 110 (active)
